Assay outcomes deposited in PubChem BioAssay by Broad Institute.
Pf Dd2 growth = P. falciparum Dd2 growth inhibition; 94,000 tested, 2.3% active; SYBR Green, 72 h; stronger effect = lower value; AID 1159554; activity change, % at 10 µM; in the data active means activity change below about -80%
Tcruzi prolif = blocks T. cruzi growth in NIH3T3 culture; inhibition, % at 8.34 µM; 77,000 tested, 5.9% active; T. cruzi beta-gal in NIH3T3, GalScreen luminescence, 90 h;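 active means mean inhibition above about 93%, with at least 55% of replicates each passing it, limit read from the data, passing the limit was not always enough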
C diff growth = C. difficile growth inhibition; Clostridium difficile clinical isolate growth, OD600, 24 h; stronger effect = lower value; growth activity, negative = inhibition, % at 16 µg/mL (by protocol); 86,000 tested, 0.25% active;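 active means mean growth activity at or below -80% and every replicate also at or below -80%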;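 further: 0% = DMSO wells and -100% = levofloxacin 16 µg/mL wells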
An asterisk follows results filed as active; · = no result given; ! = a repeat was not active. An excerpt weighted towards active compounds, which were near 6.8% of everything screened.

SMILES	Pf Dd2 growth	Tcruzi prolif	C diff growth
COc1ccc(S(=O)(=O)N(C)C[C@@H]2OCCCC[C@@H](C)Oc3ccc(N(C)C)cc3C(=O)N([C@H](C)CO)C[C@H]2C)cc1	2	76	0
OC[C@H]1[C@@H](c2ccc(C#Cc3ccccc3)cc2)[C@@H]2CN(Cc3cncnc3)CCCCN12	-55	85	12
C[C@@H]1CN([C@H](C)CO)C(=O)c2cc(NS(=O)(=O)c3cccs3)ccc2O[C@@H]1CN(C)Cc1ccc(C(=O)Nc2ccccc2N)cc1	-87*	·	2
Cc1noc(C)c1S(=O)(=O)N(C)C[C@@H]1Oc2ccc(NC(=O)CCC(F)(F)F)cc2CC(=O)N([C@H](C)CO)C[C@@H]1C	10	36	3
COc1ccc2c3c(n(C)c2c1)[C@H](CO)N(C(=O)Nc1ccc(F)cc1)CC31CCN(S(=O)(=O)c2cccs2)CC1	-86*	·	-1
C[C@@H]1CN([C@@H](C)CO)S(=O)(=O)c2ccc(-c3ccccc3)cc2O[C@@H]1CN(C)Cc1ccccn1	-5	-21	-10
O=S(=O)(c1ccc(F)cc1)N1CC[C@@H]2[C@H](CO)Nc3ccc(Br)cc3[C@@H]21	25	61	-18
O=C(C1CCC1)N1CC(=O)N2[C@@H](CO)[C@@H](c3ccc(-c4ccccc4F)cc3)[C@@H]2C1	-60	·	8
Cc1ccccc1-c1ccc(C2[C@@H]3CN(C(=O)Nc4ccc(F)cc4)C[C@H]2N3)cc1 (stereo not given in full)	-39	·	50
Cc1nn(C)cc1NC(=O)C[C@@H]1CC[C@@H]2[C@@H](COc3ccc(NC(=O)c4cccc(F)c4)cc3C(=O)N2C)O1	2	28	-7
CO[C@H]1CC[C@H]2CCOc3ccc(C#N)cc3C(=O)N(C)C[C@H](C)C(=O)N(C)C[C@@H]1O2	·	17	-2
C[C@@H]1CN([C@@H](C)CO)C(=O)c2cccc(NC(=O)Nc3ccc(F)cc3)c2O[C@@H]1CN(C)Cc1ccc(C(F)(F)F)cc1	-48	54	-92*
C[C@@H]1CN([C@H](C)CO)C(=O)c2cc(NC(=O)C3CCCCC3)ccc2O[C@@H](C)CCCCO[C@@H]1CN(C)S(=O)(=O)c1ccc(F)cc1	-82*	79	-4
O=C(NCC1CC1)[C@H]1[C@H](CO)[C@H]2Cn3c(ccc(-c4cccc(F)c4)c3=O)[C@H]2N1CC1CCCC1	-48	45	21
CC(C)NC(=O)N[C@H]1CC[C@H](CCn2cc(-c3ccc(F)cc3)nn2)O[C@H]1CO	-3	-50	·
CC(C)CC#Cc1ccc2c(c1)O[C@H](CN(C)C(=O)NC(C)C)[C@H](C)CN([C@H](C)CO)S2(=O)=O	-27	63	1
O=C(NCC[C@@H]1CC[C@H](NC(=O)Nc2cc(F)ccc2F)[C@@H](CO)O1)Nc1ccc(F)cc1	·	·	1
COc1ccc2c3c([nH]c2c1)[C@@H](CO)N(CC1CC1)CC31CN(C(=O)c2ccccc2)C1	-85*	·	9
Fc1cccc(CN2C[C@@H]3N[C@H](C2)[C@@H]3c2ccc(-c3cccc(F)c3)cc2)c1	-62	·	-94*
Cn1cnc(S(=O)(=O)N2CC[C@@H]3[C@H](CO)Nc4ccc(-c5ccc(F)cc5)cc4[C@@H]32)c1	-12	51	-6
Cc1noc(C)c1NC(=O)Nc1cccc2c1O[C@@H](CN(C)S(C)(=O)=O)[C@H](C)CN([C@@H](C)CO)C2=O	36	27	-6
COc1cccc(S(=O)(=O)N(C)C[C@H]2Oc3cc(C4=CCCC4)ccc3S(=O)(=O)N([C@@H](C)CO)C[C@H]2C)c1	-4	74	2
Cc1ccccc1-c1ccc2c(c1)O[C@@H](CN(C)C(=O)C1CC1)[C@@H](C)CN([C@@H](C)CO)S2(=O)=O	-25	·	-1
CCCC#Cc1cnc2c(c1)C(=O)N([C@H](C)CO)C[C@@H](C)[C@H](CN(C)S(=O)(=O)c1cccc(OC)c1)O2	-44	78	-4
C/C=C/c1ccc(C2[C@@H]3CN(C(=O)Nc4ccc(C(F)(F)F)cc4)C[C@H]2N3)cc1 (stereo not given in full)	-82*!	·	0
COc1ccc(S(=O)(=O)N(C)C[C@@H]2OCCCC[C@H](C)Oc3ccc(NC(=O)Nc4cccc5ccccc45)cc3C(=O)N([C@@H](C)CO)C[C@H]2C)cc1	-89*	18	0
